Here are results for 156 variants from a collection of fitness landscapes (doi:10.1016/j.celrep.2020.107928).

B1: Caulobacter ParB omega fusion; a variant is named by its letters at X, in order, B8GW30 (parent)
chain: MESVVVGEPGMSEGRRGLGRGLSALLGEVDAAPAQAPGEQLGGSREAPIEILQRNPDQPRRTFREEDLEDLSNSIREKGVLQPILVRPSPDTAGEYQIVAGERAWRAAQRAGLKTVPIMVRELDDLAVLEIGIIENVQRADLNVLEEALSYKVLMEKFERTQENIAQTIGKSXSHVANXMRLLXLPDEVQSYLVSGELTAXHARAIAAAADPVALAKQIIEGGLSVRETEALARKAPNLSAGKSKGGRPPRVKDTDTQALESDLSSVLGLDVSIDHRGSTGTLTITYATLEQLDDLCNRLTRGI

The full ranking holds about 81,000 sequences; the median of “one-hybrid fitness for binding NBS DNA” is about -0.1, and the highest 2% start at about 0.36. The entries come from a sample that favours the highest values as a whole.

Variants of B1 are the subject of this assay. Briefly: one-hybrid fitness for binding NBS DNA (the Noc-binding site; scaled: cognate 1, non-cognate 0); higher = stronger binding. The conditions noted are these: with NBS DNA site. Summed up:
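Pre- and post-selection plasmids were Illumina-sequenced, three replicate libraries were pooled, and any variant with under 10 reads was removed. The libraries were Caulobacter ParB with four specificity codons randomised, selected in E. coli USO through a HIS3 reporter whose site is 19 bp from the promoter. Cells grew 48 hours at 37°C on M9 without histidine, with 0.1 mM IPTG and 5 mM 3-AT. Fitness is the log change in variant-to-wild-type read ratio, rescaled against cognate and non-cognate.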
Turning to SGID, the “one-hybrid fitness for binding NBS DNA” value is not above 0.2.
As to QDWR, the “one-hybrid fitness for binding NBS DNA” value was not above 0.2.
Next, DLYM: not above 0.2; MQVF: not above 0.2; PLIS: not above 0.2.
Take QGKY: the “one-hybrid fitness for binding NBS DNA” value was not above 0.2.
For the variant QCVY, the “one-hybrid fitness for binding NBS DNA” value was not above 0.2.
As for QHKY, the figure is 0.529; as for QIKD, not above 0.2.
As for QHQY, the figure is not above 0.2.
Regarding QHVY, the “one-hybrid fitness for binding NBS DNA” value is not above 0.2.
As for QCKY, the figure is 0.59.
Turning to QSKY, the “one-hybrid fitness for binding NBS DNA” value stood at 0.517.
As for QPKY, the “one-hybrid fitness for binding NBS DNA” value was not above 0.2.
As for QIKP, the figure is not above 0.2; as for QSVY, not above 0.2; as for QIKY, 0.364.
Next, GTNT: not above 0.2; RTRV: 0.288; PYEG: not above 0.2.
In the case of AMAG, the “one-hybrid fitness for binding NBS DNA” value was not above 0.2.
Next, PRCC: not above 0.2; MKRL: not above 0.2; GLHC: not above 0.2.
On to WTLT, for which the “one-hybrid fitness for binding NBS DNA” value was not above 0.2.
As for YTVE, the figure is not above 0.2; as for QTVY, not above 0.2; as for QKVY, not above 0.2.
As for QAVY, the “one-hybrid fitness for binding NBS DNA” value is not above 0.2.
Next, QKKY: 0.498; QMVY: not above 0.2; QKNY: 0.26.
For the variant QANY, the “one-hybrid fitness for binding NBS DNA” value is not above 0.2.
Next, QTKY: 0.658; QMPY: not above 0.2; QAKY: 0.531.
Next, QMKY: 0.516; QTIY: not above 0.2; VVSE: not above 0.2.
For LAWC, the “one-hybrid fitness for binding NBS DNA” value is not above 0.2.
For RNCT, the “one-hybrid fitness for binding NBS DNA” value is not above 0.2.
Next, SKAC: not above 0.2.
For MVPR, the “one-hybrid fitness for binding NBS DNA” value was not above 0.2.
As for EELK, the figure is not above 0.2; as for TSEY, not above 0.2; as for HMMA, not above 0.2.
As for CPSC, the figure is not above 0.2.
For the variant TSCN, the “one-hybrid fitness for binding NBS DNA” value was not above 0.2.
As for GRQR, the figure is not above 0.2; as for QLVY, not above 0.2; as for QLKY, 0.46.
As for QLHY, the figure is not above 0.2.
Next, KCDL: not above 0.2; SRHH: not above 0.2.
Turning to QQLA, the “one-hybrid fitness for binding NBS DNA” value turned out to be 0.294.
Turning to QQDA, the “one-hybrid fitness for binding NBS DNA” value was determined as 0.25.
QQQA: the “one-hybrid fitness for binding NBS DNA” value amounted to 0.357.
Next, QQAA: 0.347; QQHA: 0.384.
Next, QQNA: 0.421; QQIA: not above 0.2.
As for QQVA, the figure is 0.271.
For QQSA, the “one-hybrid fitness for binding NBS DNA” value came to 0.37.
Next, QQKA: 0.628; QQPA: not above 0.2; PRNE: not above 0.2.
As for MSCY, the figure is not above 0.2; as for IKIS, not above 0.2; as for QDWF, not above 0.2.
Turning to TRTG, the “one-hybrid fitness for binding NBS DNA” value is not above 0.2.
Next, QQWA: 0.212; QQCA: 0.291.
Next, QQYA: 0.303.
Next, QQRA: 0.606.
On to QQFA, for which the “one-hybrid fitness for binding NBS DNA” value came to 0.201.
Next, QQGA: 0.388; RCVR: 0.349; RPVR: 0.204.
Regarding RKKM, the “one-hybrid fitness for binding NBS DNA” value came out at 0.269.
Next, RKVR: 0.478.
In the case of RKKR, the “one-hybrid fitness for binding NBS DNA” value turned out to be 0.768.
For the variant RKKF, the “one-hybrid fitness for binding NBS DNA” value is not above 0.2.
As for TEPD, the figure is not above 0.2.
Regarding QDCL, the “one-hybrid fitness for binding NBS DNA” value was not above 0.2.
Next, TRKS: 0.437; YRVR: not above 0.2; PRVR: not above 0.2.
For HRKR, the “one-hybrid fitness for binding NBS DNA” value is 0.395.
As for PCKR, the figure is 0.205.
Next, HRYR: not above 0.2; TRVS: not above 0.2.
Turning to TRKP, the “one-hybrid fitness for binding NBS DNA” value is not above 0.2.
As for YRKR, the “one-hybrid fitness for binding NBS DNA” value was 0.377.
As for PRKR, the figure is 0.4; as for HRVR, not above 0.2; as for YCKR, not above 0.2.
As for GNLD, the figure is not above 0.2; as for ICLR, not above 0.2; as for DVLD, not above 0.2.
For the variant AEAG, the “one-hybrid fitness for binding NBS DNA” value was not above 0.2.
For IGGG, the “one-hybrid fitness for binding NBS DNA” value was not above 0.2.
Next, AHLT: not above 0.2.
On to ARYR, for which the “one-hybrid fitness for binding NBS DNA” value is not above 0.2.
As for TRKR, the “one-hybrid fitness for binding NBS DNA” value was 0.799.
As for ARVR, the figure is not above 0.2.
On to TRKN, for which the “one-hybrid fitness for binding NBS DNA” value came to 0.212.
As for ARKR, the figure is 0.364.
As for TRVR, the figure is 0.215; as for KFSD, not above 0.2.
Turning to ETGL, the “one-hybrid fitness for binding NBS DNA” value was not above 0.2.
In the case of QPPR, the “one-hybrid fitness for binding NBS DNA” value is not above 0.2.
Take QTIN: the “one-hybrid fitness for binding NBS DNA” value is not above 0.2.
As for QTIR, the figure is 0.499.
Next, QTID: not above 0.2; QCPR: 0.37.
Next, QTPR: 0.42; QTPN: not above 0.2; QTPD: not above 0.2.
Consider QSPR, for which the “one-hybrid fitness for binding NBS DNA” value is 0.27.
Next, FWRC: not above 0.2.
Next, SYKP: not above 0.2.
With HILC, the “one-hybrid fitness for binding NBS DNA” value is not above 0.2.
As for CLQI, the “one-hybrid fitness for binding NBS DNA” value was not above 0.2.
Next, NVRS: not above 0.2; IVEG: not above 0.2.
Consider QRGG, for which the “one-hybrid fitness for binding NBS DNA” value is 0.367.
Turning to QCAG, the “one-hybrid fitness for binding NBS DNA” value was not above 0.2.
Next, QCRG: 0.451; QRFG: 0.249; QCQG: not above 0.2.
Next, QCGG: not above 0.2; QSQG: not above 0.2.
Next, QSRG: 0.319.
With QPGG, the “one-hybrid fitness for binding NBS DNA” value is not above 0.2.
As for QRQG, the figure is 0.366; as for QPRG, not above 0.2.
Next, QRAG: 0.37; PYIE: not above 0.2.
For ACCM, the “one-hybrid fitness for binding NBS DNA” value is not above 0.2.
As for VPMR, the figure is not above 0.2; as for STTV, not above 0.2; as for THKV, not above 0.2.
Next, IMSF: not above 0.2.
As for GCVM, the figure is not above 0.2.
In the case of QTRG, the “one-hybrid fitness for binding NBS DNA” value was determined as 0.496.
As for QRIG, the “one-hybrid fitness for binding NBS DNA” value was not above 0.2.
As for QCNG, the “one-hybrid fitness for binding NBS DNA” value was not above 0.2.
QRDG: the “one-hybrid fitness for binding NBS DNA” value was not above 0.2.
As for QMDG, the figure is not above 0.2.
As to QTDG, the “one-hybrid fitness for binding NBS DNA” value is not above 0.2.
In the case of QMYG, the “one-hybrid fitness for binding NBS DNA” value was not above 0.2.
In the case of QMRG, the “one-hybrid fitness for binding NBS DNA” value stood at 0.391.
Next, QRRG: 0.483.
Next, QTYG: not above 0.2.
As for QRNG, the figure is 0.381.
For the variant QRYG, the “one-hybrid fitness for binding NBS DNA” value was 0.312.
